The source of these data is PubChem BioAssay AID624330 (Southern Research Specialized Biocontainment Screening …, 2012).

What is called inhibition is the drop in the measured response relative to a control, in per cent.

The whole screen tested about 340,000 compounds, of which about 2,100 (0.62%) were called active.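 How the source made its calls: active means first-screen hits whose inhibition reached a set limit at any dose in the follow-up dose series; inconclusive means inhibition above the set first-screen limit but never retested; inactive means the rest.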 Only a sample is shown. Entries with a potency or affinity are not part of this list.

The experiment deals with Rac GTPase-activating protein 1 (Homo sapiens) (UniProt Q9H0H5). Description: MgcRacGAP GTPase-activating activity inhibitors, confirmation, biochemical, ADP Hunter fluorescence, primary and confirmatory (AID 624330).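 Further: fluorescence reports GDP produced by GAP-driven GTP hydrolysis.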 As to conditions: MgcRacGAP-stimulated Rac1 GTP hydrolysis, at 30 µM, hits give high values, GST-tagged Rac1 F28L mutant substrate.
Rac GTPase-activating protein 1 (Homo sapiens), sequence (Q9H0H5 whole entry, looked up): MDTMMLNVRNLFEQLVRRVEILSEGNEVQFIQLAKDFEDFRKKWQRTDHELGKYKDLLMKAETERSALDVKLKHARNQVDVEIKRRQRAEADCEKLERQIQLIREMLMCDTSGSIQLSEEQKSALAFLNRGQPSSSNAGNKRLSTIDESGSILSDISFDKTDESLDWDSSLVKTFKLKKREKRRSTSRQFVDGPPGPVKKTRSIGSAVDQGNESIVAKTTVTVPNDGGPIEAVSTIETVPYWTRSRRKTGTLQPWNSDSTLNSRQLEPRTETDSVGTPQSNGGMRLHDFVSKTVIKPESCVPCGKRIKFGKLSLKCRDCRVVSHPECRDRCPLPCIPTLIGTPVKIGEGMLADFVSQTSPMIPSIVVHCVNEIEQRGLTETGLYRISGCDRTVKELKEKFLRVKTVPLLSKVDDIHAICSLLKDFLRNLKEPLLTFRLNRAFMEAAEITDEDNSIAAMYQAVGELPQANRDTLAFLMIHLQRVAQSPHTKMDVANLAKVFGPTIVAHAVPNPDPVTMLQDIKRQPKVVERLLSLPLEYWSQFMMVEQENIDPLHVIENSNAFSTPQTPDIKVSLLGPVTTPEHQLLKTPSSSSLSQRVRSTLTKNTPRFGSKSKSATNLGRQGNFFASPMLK
Consider `COc1cc(NC(=O)CCN2CCN(CCO)CC2)cc(OC)c1`, for which the inhibition was 4.08% (inactive). As to `OC(CNCC1COc2ccccc2O1)COc1ccccc1F` (centres undefined), the inhibition was 8.38% (inactive). Regarding `OC(CNCC1COc2ccccc2O1)COc1ccc(Cl)cc1` (centres undefined), the inhibition is 6.5% (inactive).

For the molecule `Cc1ccc2nc(C)cc(C(=O)N3CCCC(CO)(Cc4ccccc4C)C3)c2c1` (centres undefined), the inhibition is 8.23% (inactive). Regarding `CN(C)c1ccc(CCc2ccc(N)cc2)cc1`, the inhibition was 31.6% (inactive). In the case of `CN(C)c1ccc(CN(C)C2CCCCC2)cc1`, the inhibition was 7.28% (inactive). Turning to `COc1ccc(C(CCNCc2ccc(OC(C)C)cc2)c2ccccc2OC)cc1` (centres undefined), the inhibition was 7.13% (inactive). Turning to `O=C1NC(=Nc2ccccc2)S/C1=C\c1ccccc1`, the inhibition is 3.51% (inactive). `CCc1ccc(N=C2NC(=O)/C(=C/c3cc(OC)c(O)c(OC)c3)S2)cc1`: the inhibition was 14.6% (inactive). Take `Cc1c(N2C(=O)/C(=C/c3ccccc3)SC2=S)c(=O)n(-c2ccccc2)n1C`: the inhibition was 6.19% (inactive). The value for `Cc1c(N2C(=O)/C(=C\c3ccccc3O)SC2=S)c(=O)n(-c2ccccc2)n1C` was 3.93% (inactive); that for `COc1cc(/C=C2\SC(=Nc3ccc(O)cc3)NC2=O)cc(OC)c1O` was 27.1% (inactive).

On to `Cc1c(N=C2C(=O)Nc3ccccc32)c(=O)n(-c2ccccc2)n1C`, for which the inhibition was 1.01% (inactive). `Cn1c(SCC(=O)NCc2cccs2)nnc1-c1ccncc1`: the inhibition was 5.96% (inactive).

In the case of `O=C(NCc1cc(C(F)(F)F)ccc1Cl)c1cccc2c1C(=O)c1ccc(N3CCCCC3)cc1S2(=O)=O`, the inhibition is 5.32% (inactive). Take `COC(=O)C1CC2=C(CCCC2=O)NC1=O` (centres undefined): the inhibition was 5.59% (inactive). The value for `COc1ccc(O)c(-c2cc(-c3cccc(Br)c3)n[nH]2)c1` was 10.7% (inactive). For `COc1ccc(NC(=O)C2CCN(C(=O)Cc3ccccc3)CC2)c(OC)c1`, the inhibition was 8.8% (inactive). For `C/C(=N\NS(C)(=O)=O)c1ccc(C)cc1`, the inhibition is 5.59% (inactive).

For the molecule `Cc1cccc(C(=O)Nc2ccc(C(=O)N/N=C/c3ccco3)cc2)c1`, the inhibition was 1.6% (inactive). For `CN(Cc1ccc(Cl)cc1Cl)C(=O)C1CSC2(C)CCC(=O)N12` (centres undefined), the inhibition is 7.87% (inactive). For the molecule `O=S(=O)(/N=C(/Nc1nccs1)c1ccc(F)cc1)c1ccccc1`, the inhibition was -7.34% (inactive). Turning to `COc1cccc(OC)c1OCCCCCCN1CCN(C)CC1`, the inhibition is 4.56% (inactive). For the molecule `COc1cccc(OC)c1OCCCCN1CCCCC1`, the inhibition is 19.4% (inactive). On to `Cc1cccc(C)c1OCCCN1CCOCC1`, for which the inhibition is 9.47% (inactive).

In the case of `COc1cccc(OC)c1OCCN1CCCC1`, the inhibition was -3.59% (inactive). As to `O=[N+]([O-])c1ccc(/C=N\N2CCN(Cc3ccccc3Cl)CC2)cc1`, the inhibition was 10% (inactive). Turning to `CC(=O)N1c2ccc(S(=O)(=O)NCCC(=O)NC3CCC(C)CC3)cc2CC1C` (centres undefined), the inhibition was 6.14% (inactive). On to `O=C(CSCC(=O)OCC(=O)c1ccc(Br)cc1)Nc1ccc(Br)cc1`, for which the inhibition is 2.71% (inactive). On to `C=CCn1c(C)cc(C(=O)COC(=O)CCc2cc(OC)c(OC)c(OC)c2)c1C`, for which the inhibition is 1.52% (inactive).

Turning to `COc1ccccc1NS(=O)(=O)c1ccc(C(=O)NCC(c2ccco2)N2CCCCC2)cc1` (centres undefined), the inhibition is -5.8% (inactive). For `Cc1ccc(Cl)c(OCCCCN(C)Cc2ccccc2)c1`, the inhibition was 26.2% (inactive). As to `Cc1ccc(C(C)C)c(OCCCN(C)Cc2ccccc2)c1`, the inhibition is 13% (inactive). On to `Cc1cc(C)c(OCCN(C)Cc2ccccc2)c(Br)c1`, for which the inhibition is 9.5% (inactive). Take `Cc1cc(C)c(C)c(OCCCCN(C)Cc2ccccc2)c1`: the inhibition was 26.2% (inactive). With `COc1ccc(-c2c[n+]3c4n2CCCCC4=C(c2ccccc2)C3)cc1`, the inhibition is 8.53% (inactive). As for `CCOC(=O)C1CCN(C(=O)CN2C(=O)c3cccnc3Oc3ccccc32)CC1`, the inhibition was 6.53% (inactive). Regarding `COc1ccc(NC(=O)CCNS(=O)(=O)c2ccc3c(c2)CC(C)N3C(=O)C2CC2)cc1` (centres undefined), the inhibition was 8.6% (inactive). For `COc1ccc(-c2cc(C(=O)N(C)Cc3ccc(F)cc3)c3ccccc3n2)cc1OC`, the inhibition was 9.06% (inactive). Turning to `CCSc1nnc([C@H](Cc2c[nH]c3ccccc23)NC(=O)OC(C)(C)C)o1`, the inhibition was 5.34% (inactive).

Consider `Cc1ccc(NCCC(=O)c2cccs2)cc1Cl`, for which the inhibition was -0.47% (inactive). In the case of `COc1ccc(NC(=O)CCC(=O)c2cccs2)cc1Cl`, the inhibition is 1.13% (inactive). Consider `O=C1CCNc2c(Cl)cc(Cl)cc21`, for which the inhibition was -0.57% (inactive). The value for `Cc1ccc(OC(=O)C(F)(F)F)c2c1NCCC2` was 22.1% (inactive); that for `COCc1[nH][nH]c(=O)c1C=Nc1ccc(Cl)cc1` was 8.52% (inactive). The value for `Cc1ccc(N(CC(=O)Nc2ccccc2-c2ccccc2)S(=O)(=O)c2ccccc2)cc1` was 1.42% (inactive). As to `O=C1Nc2ccccc2/C1=N/N=C/c1cccc(O)c1`, the inhibition is -0.92% (inactive).

On to `COc1ccc(O)c(/C=N/N=C2/C(=O)Nc3ccccc32)c1`, for which the inhibition is 10.2% (inactive). Regarding `C#CCOCCOCCOCCNc1nc(N2CCN(C(=O)[C@H](Cc3ccc(O)cc3)n3cc([C@@H](N)C(C)CC)nn3)CC2)nc(N2CCN(C(=O)[C@H](Cc3cc4ccccc4[nH]3)n3cc([C@@H](N)C(C)CC)nn3)CC2)n1` (some centres undefined), the inhibition is 7.82% (inactive). Consider `O=C(c1ccccc1)c1ccc2nc(-c3ccco3)c(-c3ccco3)nc2c1`, for which the inhibition was 25.8% (inactive). For the molecule `O=C(Nc1ccccc1)c1ccc2nc(-c3ccco3)c(-c3ccco3)nc2c1`, the inhibition is 14.3% (inactive). Consider `CCc1cccc(C)c1NC(=O)c1cccc(N(C)C)c1`, for which the inhibition was 23.8% (inactive).

On to `Cc1cc(=O)[nH]c2cc(O)ccc12`, for which the inhibition is 5.17% (inactive). As for `CCCCCCCCC1=NCCc2c1[nH]c1ccccc21`, the inhibition is 12.8% (inactive). With `CCOCCc1nnc(NC(=O)Cc2c(F)cccc2Cl)s1`, the inhibition is -4.41% (inactive). Take `NC(=O)c1ncn([C@@H]2O[C@H](CNCc3ccccc3OCc3ccc(Cl)cc3Cl)[C@@H](O)[C@H]2O)n1`: the inhibition was -6.96% (inactive). With `O=C(NCc1cccs1)Nc1ccc2c(c1)OCO2`, the inhibition is -0.17% (inactive). For `COc1ccc(C(=O)CCNc2ccc3c(c2)OCCO3)cc1`, the inhibition was 38.5% (inactive). Consider `CCOc1ccc(Br)cc1CNc1ccc2c(c1)OCCO2`, for which the inhibition was 24.3% (inactive). For `O=C(NCc1cccs1)c1ccc2c(c1)OCCO2`, the inhibition was -0.21% (inactive). As for `O=C(O)CCNc1ccc2c(c1)OCCO2`, the inhibition is 19.4% (inactive). As to `O=C(Cc1ccccc1[N+](=O)[O-])Nc1ccc2c(c1)OCCO2`, the inhibition was 2.24% (inactive). `Cc1ccc(S(=O)(=O)NCc2ccco2)cc1C`: the inhibition was 0.0567% (inactive).

On to `Cc1ccc(Nc2nc(N)c([N+](=O)[O-])c(NCc3ccco3)n2)cc1C`, for which the inhibition is 2.81% (inactive).
